Measured values published in PubChem BioAssay (NCI).
The panel holds about 83,000 compounds, 20% with a hit somewhere; the sample as a whole holds those more often.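 Testing used 96-well plates and a 48-hour single-concentration exposure. Example: -40 means 40% of the starting cells died.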 Unmarked numbers belong to inactive results. Calls of active or inactive are those of the source. Rule for the calls: active = growth percent below 10; inactive = the rest.

system: BT-549 breast; assay: NCI-60 one-dose screen, 48 h (100 = growth as untreated, 0 = no growth, -100 = all killed); conditions: 10 µM unless noted

SMILES	growth
CCOC(=O)C1=C(C)NC(C)=C(C(=O)OCC)C1(C)C	93.6%
Cc1[nH]c2ccc(F)cc2c1CCNC(=O)C1CCN(C(=O)c2ccccc2)C1 (stereo not given)	94.7% [25 µM]
COc1ccc(C(=O)N2NC(=O)/C(=C/c3ccc(Br)cc3)N=C2c2ccccc2)cc1	85.5%
Cc1ccc(-c2cc3nc(-c4ccccc4)nc(C(Cl)Cl)n3n2)cc1	60.3%
O=C(Nc1cccc(-n2cc(-c3ccncc3)c(-c3ccc(Cl)c(O)c3)n2)c1)Nc1cccc(C(F)(F)F)c1	36%
COC(OC)c1ccccc1	92.4%
COc1ccc(NC(=O)c2c(Nc3ccc(OC)cc3OC)n[nH]c2N)c(OC)c1	93.7%
O=C(C1=Cc2cc3ccccc3n2Cc2cnnn21)c1ccccc1	37.5%
N=C(N)c1ccc(-c2ccc(-c3cncc4ccccc34)s2)cc1F	89.5%
CN(C)c1oc(C2OC2c2ccccc2)nc1C#N (stereo not given)	95.6%
COc1cccc(-c2cc3c(O)cc(C#N)cc3[nH]2)c1	81.7%
c1ccc(-c2nc(N3CCNCC3)c3nc(-c4ccccc4)oc3n2)cc1	97.5%
CN(C[C@H]1Cc2c(cccc2N2CCN(Cc3ccccn3)CC2)CN1)[C@H]1CCCc2cccnc21	81.9%
COc1ccc(-n2c(=O)sc3c(Cl)nc(C)nc32)c(OC)c1	91.6%
O=C(Nc1ccc(Cl)c(Cl)c1)NS(=O)(=O)c1cnccc1Oc1ccc(F)cc1	93.7%
S=C(S)NCCc1c[nH]c2ccccc12	92.6%
COc1ccc(Nc2[nH]n3c(=O)cc(-c4ccccc4)nc3c2C(=O)Nc2ccc(C)cc2)c(OC)c1	92.9%
COc1ccc(-n2c(=S)sc3c(Cl)nc(C)nc32)c(OC)c1	90.8%

SMILES	growth
COc1ccc(-c2ccc(C)n2-c2ccc(-c3nc4ccccc4s3)cc2)cc1	108%
COc1cc(/C(C#N)=C/c2ccc3c(c2OC)OCO3)cc2c1OCO2	71.7%
Cc1ccc2ccccc2c1C[n+]1ccccc1	79.8%
COc1ccc(-c2ccc(-c3ccc(-c4ccc(C(=N)N)cc4)s3)s2)cc1OC	98.3%
O=C(CSc1nc2ccccc2[nH]1)Nc1ccc(-c2nc3ccccc3s2)c(Cl)c1	47.4%
O=c1ccn(-c2ncnc3nc[nH]c23)cc1	98.9%
CN(C[C@H]1Cc2c(cccc2N2CCN(c3ncccn3)CC2)CN1)[C@H]1CCCc2cccnc21	56.9%
COc1ccc(Nc2nn3c(-c4ccccc4)cc(-c4ccccc4)nc3c2C(N)=O)c(OC)c1	46.5%
COc1cc(-c2nn(-c3cccc(NC(=O)Nc4cccc(C(F)(F)F)c4)c3)cc2-c2ccncc2)ccc1Cl	-15.4% (active)
COc1ccc(C2C=C(c3ccc(Cl)cc3)N=C3SC=C(C)N32)c(Br)c1 (stereo not given)	19.7%
O=C1C2(c3ccccc3)C(c3ccccc3)=C(c3ccccc3)C1(c1ccccc1)C1CC=CC12 (stereo not given)	99.4%
CC(=O)Oc1csc(N(C(C)=O)c2cccc(C(F)(F)F)c2)n1	-89.8% (active)
COc1ccc(C2C=C(c3ccc(OC)c(OC)c3)N=C3SC=C(C)N32)c(Br)c1 (stereo not given)	99%
CCC(=O)OC1=CN2C(=NC(c3ccc(N)cc3)=CC2c2cc(OC)c(OC)c(OC)c2)S1 (stereo not given)	26.8%
CCCCCCCC/C=C/CCCCCCCC1=NC(C)(C)CN1C(C)(C)CO	76.3%
CN(C)c1cccc2c(S(=O)(=O)/N=C(\N)Nc3nc4ccccc4s3)cccc12	47.5%
N/C(=N\S(=O)(=O)c1ccccc1)Nc1nc2ccccc2s1	95.5%
COc1ccc(Nc2[nH]n3c(=O)cc(C)nc3c2C(N)=O)c(OC)c1	95.3%

system: MDA-MB-435 melanoma; assay: as above; conditions: 10 µM unless noted

SMILES	growth
CCOC(=O)C1=C(C)NC(C)=C(C(=O)OCC)C1(C)C	116%
Cc1[nH]c2ccc(F)cc2c1CCNC(=O)C1CCN(C(=O)c2ccccc2)C1 (stereo not given)	99.3% [25 µM]
COc1ccc(C(=O)N2NC(=O)/C(=C/c3ccc(Br)cc3)N=C2c2ccccc2)cc1	90.7%
Cc1ccc(-c2cc3nc(-c4ccccc4)nc(C(Cl)Cl)n3n2)cc1	-68.3% (active)
O=C(Nc1cccc(-n2cc(-c3ccncc3)c(-c3ccc(Cl)c(O)c3)n2)c1)Nc1cccc(C(F)(F)F)c1	15.6%
COC(OC)c1ccccc1	102%
COc1ccc(NC(=O)c2c(Nc3ccc(OC)cc3OC)n[nH]c2N)c(OC)c1	95.2%
CC(C)(C)n1cc(-c2ccnc(NCCCNS(=O)(=O)c3ccc(F)cc3)c2)c(-c2cccc(O)c2)n1	58.6%
O=C(C1=Cc2cc3ccccc3n2Cc2cnnn21)c1ccccc1	-7.53% (active)
N=C(N)c1ccc(-c2ccc(-c3cncc4ccccc34)s2)cc1F	-90.5% (active)
c1cc(C2=N[C@@H]3c4ccccc4C[C@@H]3O2)nc(C2=N[C@@H]3c4ccccc4C[C@@H]3O2)c1	104%
CN(C)c1oc(C2OC2c2ccccc2)nc1C#N (stereo not given)	101%
COc1cccc(-c2cc3c(O)cc(C#N)cc3[nH]2)c1	70.6%
c1ccc(-c2nc(N3CCNCC3)c3nc(-c4ccccc4)oc3n2)cc1	-93.7% (active)
CN(C[C@H]1Cc2c(cccc2N2CCN(Cc3ccccn3)CC2)CN1)[C@H]1CCCc2cccnc21	69.6%
COc1ccc(-n2c(=O)sc3c(Cl)nc(C)nc32)c(OC)c1	69.5%
O=C(Nc1ccc(Cl)c(Cl)c1)NS(=O)(=O)c1cnccc1Oc1ccc(F)cc1	86.8%
S=C(S)NCCc1c[nH]c2ccccc12	103%
COc1ccc(Nc2[nH]n3c(=O)cc(-c4ccccc4)nc3c2C(=O)Nc2ccc(C)cc2)c(OC)c1	96.8%
COc1ccc(-n2c(=S)sc3c(Cl)nc(C)nc32)c(OC)c1	30.9%

SMILES	growth
COc1ccc(-c2ccc(C)n2-c2ccc(-c3nc4ccccc4s3)cc2)cc1	89.6%
COc1cc(/C(C#N)=C/c2ccc3c(c2OC)OCO3)cc2c1OCO2	-39.4% (active)
Cc1ccc2ccccc2c1C[n+]1ccccc1	102%
COc1ccc(-c2ccc(-c3ccc(-c4ccc(C(=N)N)cc4)s3)s2)cc1OC	88.2%
O=C(CSc1nc2ccccc2[nH]1)Nc1ccc(-c2nc3ccccc3s2)c(Cl)c1	13.2%
O=c1ccn(-c2ncnc3nc[nH]c23)cc1	102%
CN(C[C@H]1Cc2c(cccc2N2CCN(c3ncccn3)CC2)CN1)[C@H]1CCCc2cccnc21	40.7%
COc1ccc(Nc2nn3c(-c4ccccc4)cc(-c4ccccc4)nc3c2C(N)=O)c(OC)c1	57.5%
COc1cc(-c2nn(-c3cccc(NC(=O)Nc4cccc(C(F)(F)F)c4)c3)cc2-c2ccncc2)ccc1Cl	-50% (active)
COc1ccc(C2C=C(c3ccc(Cl)cc3)N=C3SC=C(C)N32)c(Br)c1 (stereo not given)	9.2% (active)
O=C1C2(c3ccccc3)C(c3ccccc3)=C(c3ccccc3)C1(c1ccccc1)C1CC=CC12 (stereo not given)	92.9%
CC(=O)Oc1csc(N(C(C)=O)c2cccc(C(F)(F)F)c2)n1	98.1%
COc1ccc(C2C=C(c3ccc(OC)c(OC)c3)N=C3SC=C(C)N32)c(Br)c1 (stereo not given)	110%
CCC(=O)OC1=CN2C(=NC(c3ccc(N)cc3)=CC2c2cc(OC)c(OC)c(OC)c2)S1 (stereo not given)	23.1%
C=C1CCC2C(C)(CO)C(O)CCC2(C)C1C/C=C1/C(=O)OCC1Oc1ccccc1C (stereo not given)	59.3%
CCCCCCCC/C=C/CCCCCCCC1=NC(C)(C)CN1C(C)(C)CO	-18.9% (active)
CN(C)c1cccc2c(S(=O)(=O)/N=C(\N)Nc3nc4ccccc4s3)cccc12	-11.5% (active)
N/C(=N\S(=O)(=O)c1ccccc1)Nc1nc2ccccc2s1	101%
COc1ccc(Nc2[nH]n3c(=O)cc(C)nc3c2C(N)=O)c(OC)c1	114%
